Screening data from PubChem BioAssay.
ST2 inh = IL1RL1 inhibition. 2.3% of 78,000 active. inhibition, % for hits at 17 µM. AlphaLISA ST2-Fc/biotin-IL-33 interaction, 1 h. Q01638; in the data active = inhibition above about 30%
Target sequence (Q01638 whole entry, looked up): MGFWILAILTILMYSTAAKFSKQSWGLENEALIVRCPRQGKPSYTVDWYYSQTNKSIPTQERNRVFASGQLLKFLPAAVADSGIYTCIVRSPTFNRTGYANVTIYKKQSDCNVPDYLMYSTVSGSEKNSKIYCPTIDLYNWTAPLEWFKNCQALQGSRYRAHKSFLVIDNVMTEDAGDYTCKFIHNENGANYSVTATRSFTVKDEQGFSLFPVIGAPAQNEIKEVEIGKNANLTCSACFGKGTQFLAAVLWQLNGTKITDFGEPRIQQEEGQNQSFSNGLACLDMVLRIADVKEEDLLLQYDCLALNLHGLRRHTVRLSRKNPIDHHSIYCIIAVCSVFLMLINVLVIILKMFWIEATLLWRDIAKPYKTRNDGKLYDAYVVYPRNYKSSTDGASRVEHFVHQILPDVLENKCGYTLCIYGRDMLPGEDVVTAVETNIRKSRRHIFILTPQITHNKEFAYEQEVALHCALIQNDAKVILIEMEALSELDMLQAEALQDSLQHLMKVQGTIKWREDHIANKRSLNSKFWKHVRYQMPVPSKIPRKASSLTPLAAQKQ
Each line names hits and unclear results; the compound was inactive in the other large screens. This is one part of a sample in which hits are shown more often than they occur.

COc1c[nH]c(C(=O)N2CCOC(C(F)(F)F)C2)cc1=O (stereo not drawn)	none
Cc1ccc(N2CN=C3SCC(=O)N3C2)cc1C	ST2 inh 37%
Cc1ccnc(NC(c2cccnc2)c2ccc3cccnc3c2O)c1 (stereo not drawn)	none
Cc1cc(Cl)ccc1-c1ccc(C=O)o1	none
CCc1ccc(S(=O)(=O)N=C2C=C(Nc3ccccc3)C(=O)c3ccccc32)cc1	ST2 inh 79%
O=C(NC1(c2cc(F)ccc2F)CC1)C1CC2(CCNCC2)CN1 (stereo not drawn)	none
Cc1c(C(c2ccco2)c2c(C)n(C)n(-c3ccccc3)c2=O)c(=O)n(-c2ccccc2)n1C	none
COc1cccc(-c2cnc(C(F)(F)F)nc2C2CCN(C(=O)CCn3ccc(C)n3)CC2)c1	none
COc1ccc(C=Nc2ccc(O)cc2)c(OC)c1	ST2 inh 32%
COc1cc2ccccc2cc1C(=O)Nc1nc(-c2cc3ccccc3oc2=O)cs1	none
O=C1CCCC2=C1C(c1ccc(OCc3ccc([N+](=O)[O-])cc3)cc1)C1=C(CCCC1=O)N2	none
O=C(Nc1ccccc1C(=O)O)c1ccc(S(=O)(=O)N2CCCCC2)cc1	none
O=C(NCC1CCCN(Cc2ccc(-c3ccccc3Cl)o2)C1)c1cccnc1 (stereo not drawn)	none
CC1(C)CC2CC(C)(CN2C(=O)C2CCN(S(=O)(=O)c3cccs3)CC2)C1 (stereo not drawn)	none
O=C1NCC2(CCCN(C(=O)C3(c4ccc(F)cc4)CCOCC3)CC2)O1 (stereo not drawn)	none
O=C(CNS(=O)(=O)c1ccc(Br)s1)NCc1cccnc1	none
COc1ccc(-n2nc3ccc(NC(=O)c4ccc(OC)c(Cl)c4)cc3n2)cc1	ST2 inh 33%
COc1ccc(-c2noc([C@@H]3Cc4nc[nH]c4CN3C(=O)Nc3ccc(Cl)cc3)n2)cc1	none
COc1cc([N+](=O)[O-])cc(C=Nc2ccc(-c3nc4c(C)cccc4o3)cc2)c1O	none
CC1=CCC2CC1C(c1ccc(N(C)C)cc1)OC2(C)C (stereo not drawn)	ST2 inh 60%
CCN1C(C(=O)c2ccccc2)=C(Nc2ccccc2C)c2ccccc2S1(=O)=O	ST2 inh 31%
COc1ccc(C=Nc2ccc(S(=O)(=O)Nc3ccccn3)cc2)c(OC)c1	none
CC(c1nnc(SCC(=O)O)n1-c1ccccc1)n1ccnc1 (stereo not drawn)	ST2 inh 31%
COc1cccc(OC)c1C(=O)Nc1c2c(nn1-c1ccc(F)cc1)CS(=O)C2 (stereo not drawn)	none
Cc1cc(=O)oc2cc(Cl)c(OCc3ccccc3)cc12	none
COc1ccc2c(c1OC)C(=O)OC2Nc1ccc(Cl)c(Cl)c1 (stereo not drawn)	none
Cc1ccccc1CSC1=NCCN1C(=O)C1CC1	none
CN(C)C(C(=O)N1C[C@@H]2[C@H](C1)[C@H]1CC[C@@H]2O1)c1ccc2c(c1)OCO2 (stereo partly drawn)	ST2 inh 50%
COc1ccccc1/C=C/C1=NC(=C\c2cccc(Cl)c2)/C(=O)O1	ST2 inh 34.0%
Cc1ccc(S(=O)(=O)N2CCSC2c2ccc(Br)cc2)cc1 (stereo not drawn)	ST2 inh 70%
Cn1cc(CN(CCO)C(=O)c2cccc(-c3cccc(F)c3)c2)cn1	none
O=C(c1cn(-c2ccccc2)nn1)N1CCN(C(=O)N2CCOCC2)CC1	none
O=C(Nc1ccc(S(=O)(=O)Nc2nccs2)cc1)Nc1ccc(Cl)c(Cl)c1	none
CCc1ccc(C2=C/C(=C/c3cc(OC)ccc3OC)C(=O)O2)cc1	ST2 inh 38%
COc1ccc(N(CC(=O)Nc2ccc(C)cc2)S(=O)(=O)c2ccc(NC(C)=O)cc2)cc1	none
O=C(Nc1ccccc1)c1cc([N+](=O)[O-])ccc1Cl	none
Cc1ccc(-n2nc3ccc(NC(=O)COc4ccccc4)cc3n2)cc1Cl	none
O=C(COc1ccc(Br)cc1)Nc1ccc(-c2nc3ncccc3o2)cc1	ST2 inh 33%
COc1ccc(Br)c(C2Oc3nc(SC)nnc3-c3ccccc3N2C(C)=O)c1 (stereo not drawn)	none
CN(C)c1ccc(CN2CCN(c3ccc([N+](=O)[O-])cc3)CC2)cc1	ST2 inh 51%
COc1ccc2nc3oc(C(=O)Nc4cc(Cl)ccc4OC)cc3cc2c1	none
CC(=O)c1ccc(OCc2cc(C(=O)N3CCCC3)no2)cc1	none
COc1cc(C(=O)Nc2cc(Cl)ccc2OCc2cc(=O)n3oc(C)cc3n2)cc(OC)c1OC	none
COc1ccc(C2C(C(=O)Nc3cccc(C)n3)c3cc(OC)c(OC)cc3C(=O)N2C)cc1 (stereo not drawn)	none
Cc1c(Br)c([N+](=O)[O-])nn1CC(=O)Nc1ncccc1C1CCCN1C (stereo not drawn)	none
O=C(CS(=O)(=O)c1cn(Cc2ccccc2Cl)c2ccccc12)NC1CCCCC1	ST2 inh 32%
CC(c1ccc(-c2ccc3c(c2)CCC3=O)cc1)N1CCOCC1 (stereo not drawn)	none
COc1ccc2c(=O)c(Oc3ccccc3)c(C(F)(F)F)oc2c1	none
CC(C)NS(=O)(=O)c1cc(NC2CCCCC2)cc(C(=O)NC2Cc3ccccc3C2)c1	ST2 inh 30%
O=C(Nc1cccc(Cl)c1)c1cccc([N+](=O)[O-])c1	ST2 inh 92%
CCc1ccc(S(=O)(=O)N2CCN(c3nc(C)cc(Nc4ccc(C)cc4)n3)CC2)cc1	none
CC1=NN(c2cccc(Cl)c2)C(=O)/C1=C\c1ccc(-c2ccc(C(=O)O)c(Cl)c2)o1	none
O=C(Nc1c(C(=O)Nc2cccc(F)c2)oc2ccccc12)c1ccco1	none
CCc1nc(C)ccc1OCC(=O)N1CCC(O)(CN(C)C)C1 (stereo not drawn)	none
CCCCOc1ccc(C(=O)Nc2ccc(OCC)cc2[N+](=O)[O-])cc1	none
CCc1ccc(S(=O)(=O)N2CCCN(S(=O)(=O)c3ccc(CC)cc3)CC2)cc1	none
O=C(CCC1CCN(C(=O)c2ccccc2F)CC1)NCc1cccc(C(F)(F)F)c1	none
Cc1ccccc1-c1nc2cc(N=Cc3cc([N+](=O)[O-])c(O)c([N+](=O)[O-])c3O)ccc2o1	none
Cc1ccc(N2C(=O)C(C)SC23C(=O)Nc2ccccc23)cc1 (stereo not drawn)	none
Cc1cc(C)c(C#N)c(Nc2ccc(Cl)c(Cl)c2)n1	none
CC(C)(C)CC(NC(=O)c1ccc(-n2cnnc2)cc1)c1cccnc1 (stereo not drawn)	none
Cc1[nH]c2ccccc2c1C(C[N+](=O)[O-])c1ccco1 (stereo not drawn)	ST2 inh 36%
Cc1ccc(NC(=O)c2ccco2)c(Br)c1	none
Nc1ccc2[nH]c3ccccc3c2c1	ST2 inh 66%
COc1ccc(C)cc1N(C)S(=O)(=O)c1cccc2nsnc12	none
O=S(=O)(c1ccc(-c2ccccc2)cc1)N1CCSC1c1ccccc1 (stereo not drawn)	none
COc1cc(-c2ccc(NC(C)=O)c(OC)c2)ccc1NC(C)=O	none
NS(=O)(=O)c1ccc(CCNC(=O)c2ccc(N3CCSc4ccccc43)s2)cc1	none
CN(C)CCCN1C(=O)C(O)=C(C(=O)c2ccco2)C1c1ccc(F)cc1 (stereo not drawn)	none
CN(C)c1ccc(/C=C/c2c([N+](=O)[O-])c(=O)n(C)c(=O)n2C)cc1	none
COc1ccc2nc(NS(=O)(=O)Cc3ccccc3)sc2c1	none
COc1ccc(CNC(=O)C[C@@H]2C[C@@H](C(C)C)[C@H](CNC(=O)c3ccc(C#N)cc3)C=C2C)cc1	none
COc1ccc2oc(=O)c(NC(=O)/C=C/c3ccc(Cl)cc3Cl)cc2c1	none
O=C(O)CC1(c2ccccc2)C(=O)c2ccccc2C1=O	none
CC(=O)N(CN1C(=O)c2ccccc2C1=O)c1ccc(F)cc1	none
FC(F)(F)c1cccc(Cc2noc(CN3CCC(Oc4cccnc4)CC3)n2)c1	none
Cc1ccc(N=Cc2cc(Br)cc(Cl)c2O)c(N)c1	none
COc1ccc(-c2ccccc2NC(=O)C2CCCN2C2CCOCC2)cc1 (stereo not drawn)	none
CCOC(=O)C(C)Sc1nc(CC)c(C)cc1C#N (stereo not drawn)	none
